Screening data deposited in PubChem by National Center for Advancing Translational Sciences (NCATS).
Only some compounds are listed: those with a hit (about 10% of all), similar ones and a draw of the others.
BAZ2B block – qHTS Assay for Inhibitors of BAZ2B; AID 504333, 2011; 360,000 tested, 4.4% active; Potency, µM (titrated, usually from 114 µM), usual class: inhibitors; AlphaScreen BAZ2B-H3K14Ac peptide displacement; also: nearly all actives have a fitted effect of over 60% in size
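Protein-peptide AlphaScreen: BAZ2B 50 nM, b-H3K14Ac 50 nM, 1x PBS pH 7.4 + 0.01% Tween-20. Preincubation 30 min RT; cpd 30 min RT (top 110 uM); beads 20 min RT, light-protected.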
CtBP-E1A inh – qHTS Assay for Inhibitors of the CtBP/E1A Interaction; AlphaScreen GST-E1A/His-CtBP binding, 1536-well; stronger effect = lower value; activity change, % (no concentration beside the values); 340,000 tested, 0.49% active; AID 651724, 2012; in the data active = activity change below about -65%; inconclusive = mostly about -30% to -63%
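Protein mix (5X: 125 nM each GST-E1A, His-CtBP) was incubated with pinned compound 2 h at 37 deg C in dark, in 50 mM Tris pH 8.0 buffer with 300 mM NaCl. Glutathione donor and nickel acceptor beads followed; AlphaScreen signal read after 1 h.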
G9a block – qHTS Assay for Inhibitors of Histone Lysine Methyltransferase G9a; Histone-lysine N-methyltransferase EHMT2 (Homo sapiens), Q96KQ7; G9a H3K9 monomethylation, AlphaScreen, 2 h; Potency, µM (titrated, usually from 102 µM), hits mostly inhibitors; 350,000 tested, 8.8% active; AID 504332, 2011; also: nearly all actives have a fitted effect of over 75% in size
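AlphaScreen detection with an anti-monomethyl H3K9 antibody quantified product after a 2 h room-temperature reaction containing 500 nM biotinylated H3K9 peptide, 20 µM SAM and 20 nM enzyme, which had been preincubated 15 min with compound.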
Six1-Eya2 inh – qHTS Assay for Inhibitors of the Six1/Eya2 Interaction. AlphaScreen GST-Six1/His-Eya2 binding, biochemical; stronger effect = lower value. activity change, % (no concentration beside the values). 360,000 tested, 0.56% active. AID 651725, 2012; in the data active = activity change below about -65%; inconclusive = mostly about -30% to -63%
Target sequence (O00167 whole entry, looked up): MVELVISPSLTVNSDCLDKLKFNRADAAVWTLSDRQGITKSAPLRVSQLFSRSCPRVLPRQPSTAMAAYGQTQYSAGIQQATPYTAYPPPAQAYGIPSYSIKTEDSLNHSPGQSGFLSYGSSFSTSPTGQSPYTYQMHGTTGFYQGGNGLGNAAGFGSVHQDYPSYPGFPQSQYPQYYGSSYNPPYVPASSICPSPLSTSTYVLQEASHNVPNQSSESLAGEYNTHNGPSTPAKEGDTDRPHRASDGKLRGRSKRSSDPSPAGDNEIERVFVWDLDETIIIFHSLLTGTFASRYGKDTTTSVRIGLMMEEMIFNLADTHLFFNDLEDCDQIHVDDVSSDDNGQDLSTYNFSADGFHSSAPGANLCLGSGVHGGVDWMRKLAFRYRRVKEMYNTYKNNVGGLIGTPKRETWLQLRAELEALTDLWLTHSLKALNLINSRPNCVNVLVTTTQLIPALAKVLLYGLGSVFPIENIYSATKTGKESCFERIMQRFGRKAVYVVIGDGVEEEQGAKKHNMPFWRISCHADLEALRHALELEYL
Target sequence (Q15475 whole entry, looked up): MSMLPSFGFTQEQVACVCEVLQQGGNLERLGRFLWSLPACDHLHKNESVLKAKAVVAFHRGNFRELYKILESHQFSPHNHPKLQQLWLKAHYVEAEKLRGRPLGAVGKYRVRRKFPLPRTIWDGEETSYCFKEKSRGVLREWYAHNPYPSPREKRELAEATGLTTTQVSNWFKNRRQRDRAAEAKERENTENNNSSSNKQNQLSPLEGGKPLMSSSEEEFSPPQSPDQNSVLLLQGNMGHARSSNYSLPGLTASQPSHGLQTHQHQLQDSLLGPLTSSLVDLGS
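Six1/Eya2 binding was read as AlphaScreen signal after compounds were pinned into GST-Six1 plus His-tagged Eya2 (5X stock 250/500 nM) in pH 8.0 Tris/NaCl/TCEP buffer, beads added, then incubated 1 h, 37 C, dark.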
JMJD2A Tudor inh – qHTS Assay for Inhibitors of JMJD2A-Tudor Domain | Lysine-specific demethylase 4A (Homo sapiens), O75164 | AlphaScreen JMJD2A-Tudor / H3K4me3 peptide binding | Potency, µM (titrated, usually from 114 µM), usual class: inhibitors | 390,000 tested, 4.4% active | AID 504339, 2011; also: nearly all actives have a fitted effect of over 50% in size
HP1b binding inh – HTS for Inhibitors of HP1-beta Chromodomain Interactions with Methylated Histone Tails. AlphaScreen HP1-beta / biotin-H3K9me3 peptide binding. Chromobox protein homolog 1 (Homo sapiens), P83916. Potency, µM (highest dose often 114 µM), usual class: inhibitors. 390,000 tested, 0.56% active; also: nearly all actives have a fitted effect of over 70% in size
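HP1-beta protein (50 nM final) preincubated 30 min at room temperature with biotinylated H3(1-18)K9me3 peptide (50 nM) in PBS pH 7.4, 0.01% Tween-20, then compound added for 30 min. AlphaScreen streptavidin donor/nickel chelate acceptor beads (10 ug/mL final), 30 min dark, luminescence read.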
Hits are given with their value; – = inactive; ? = inconclusive; · = no result given; [ ] = remark or other dose. Unless noted, calls follow the shape of the dose curve; as a rule, active = well fitted inhibition curve with a large enough effect; inconclusive = small, poorly fitted or top-dose-only effect; inactive = no such curve, though single readings can be large or run the other way.

SMILES	BAZ2B block	CtBP-E1A inh	G9a block	Six1-Eya2 inh	JMJD2A Tudor inh	HP1b binding inh
CC(C)c1ccc(S(=O)(=O)Nc2ccc3oc4c(c3c2)C(=O)CC(C)(C)C4)cc1	–	·	–	·	–	–
COc1ccc2nc(N(CCN(C)C)C(=O)c3ccc4ncsc4c3)sc2c1	·	–	·	–	·	·
CCOc1ccc(NC(=O)CN2CCN(C(=O)C3CCCO3)CC2)cc1 (stereo unspecified)	–	–	–	–	–	–
O=C(NNC1=NCCCCC1)c1ccccc1	–	–	–	–	3.2µM	–
CCSc1ccccc1C(=O)N1CCC2(CC1)CC(=O)c1ccccc1O2	–	–	–	–	–	–
COc1ccc(O)c(/C=N/NC(=O)CCC(=O)Nc2ccc(C)cc2)c1	–	·	–	–	–	–
COc1ccc(O)c(/C=N/NC(=O)CN2CCS(=O)(=O)CC2)c1	–	-71.3	–	?	–	–
Cc1ccc(Nc2nc(N/N=C/c3c[nH]c4ccccc34)nc(N3CCOCC3)n2)cc1	45µM	–	?	–	45µM	–
Cc1ccc(NCC(=O)N=Nc2c(O)n(C)c3ccccc23)cc1	17.8µM	–	·	–	–	–
COc1ccc(NN=Nc2nc3c([nH]2)c(=O)n(C)c(=O)n3C)cc1	56µM	–	·	–	8.9µM	4.5µM
CC(C)OC(=O)Nc1ccc2c(c1)N(C(=O)N1CCN(C)CC1)c1ccccc1CC2	40µM	–	?	–	0.89µM	45µM
COc1cc(-c2nc(Cc3c(F)cccc3Cl)no2)cc(OC)c1OC	50.1µM	–	?	–	–	–
CCN(CC)CCN1C(=O)/C(=C\c2ccc(Cl)c([N+](=O)[O-])c2)SC1=Nc1ccc(OC)cc1	10µM	–	11µM	–	18µM	11µM
COc1ccc([C@]23Cc4ccccc4C(O2)c2c(cc(-c4ccccc4)oc2=O)O3)cc1	–[22.9 µM]	·	·	·	·	·
S=C1NC=NC2N=CNC12 (stereo unspecified)	·	·	22µM	·	·	·
NC(=S)NNc1ccnc2cc(Cl)ccc12	50µM	–	1µM	–	45µM	?
S=c1[nH]nc(CCCc2n[nH]c(=S)o2)o1	–	–	·	–	2.8µM	?
COc1ccccc1C1/C(=C(\O)c2ccc3c(c2)OCCO3)C(=O)C(=O)N1CCCn1ccnc1 (stereo unspecified)	?	–	39.8µM	–	–	–
O=C(NNC(=S)NC(=O)c1ccccc1)c1ccc(O)cc1	–	–	12.6µM	–	–	–
Cc1c(Cl)cccc1N=Cc1ccc([N+](=O)[O-])s1	?	?	?	-67	–	–
O=C(Nc1nc2ccccc2[nH]1)C1CCN(C(=O)c2ccc(F)cc2)CC1	–	–	40µM	–	?	–
CC(C)CN1C(=O)C(=O)N(CC(=O)Nc2cc(Cl)ccc2Oc2ccccc2)C1=O	–	–	?	–	–	–
CCN1C(=O)/C(=C2\SC(=S)N(CCCOC)C2=O)c2ccccc21	?	–	–[12.7 µM]	–	?	?
C=CCn1c(CCNC(=O)c2cccs2)nnc1SCC(=O)c1ccc(Br)cc1	–	–	45µM	–	–	–
CC1CC(C)CN(C(=O)c2cccc(S(=O)(=O)Nc3cc(C(F)(F)F)ccc3Cl)c2)C1 (stereo unspecified)	79µM	–	?	–	–	–
SMILES	BAZ2B block	CtBP-E1A inh	G9a block	Six1-Eya2 inh	JMJD2A Tudor inh	HP1b binding inh
N#Cc1nc(-c2ccc(COc3ccc(Cl)cc3)o2)oc1N1CCCCC1	?	·	3.2µM	·	?	–
COC(=O)CCCCCn1c(-c2ccccc2)cn2c3c(=O)n(C)c(=O)n(C)c3nc12	–	·	–	·	–	–
COc1ccc(Br)cc1/C=C/C(=O)NCC(=O)O	–	–	–	–	–	–
CCOC(=O)c1cnc2cc(F)c(F)cc2c1N1CCOCC1	–	–	–	–	–	–
CC1CC(C)CN(C(=O)COC(=O)CCc2nc3ccccc3c(=O)[nH]2)C1 (stereo unspecified)	–	–	–	–	–	–
O=C1CCc2cc(S(=O)(=O)Nc3cccnc3)ccc2N1	·	·	·	·	–	·
COc1ccc(CNC(=O)CCNS(=O)(=O)c2ccc3c(c2)CCCC(=O)N3)cc1	–	·	–	·	–	–
CCN(Cc1cc(=O)[nH]c2ccccc12)C(=O)C(C)C	–	–	–	–	–	–
CCN(CC)c1cc2nonc2c2nonc12	–	–	–	–	–	–
S=c1[nH]c2cc3ccccc3cc2[nH]1	–	–	2.2µM	–	–	–
Cc1cc(OCCCCNC(C)C)cc(C(C)C)c1	?	–	28µM	–	18µM	?
COC(=O)c1ccc(C2C(C(=O)c3cc4ccccc4o3)=C(O)C(=O)N2c2cc(C)on2)cc1 (stereo unspecified)	–	–	44.7µM	–	?	–
CN(c1ccc(-c2csc(NC(=O)CCCc3nc4ccccc4c(=O)[nH]3)n2)cc1)S(C)(=O)=O	·	–	·	–	·	·
COc1cccc(C2CC(=O)N3CN(c4cccc(Cl)c4C)CSC3=C2C#N)c1OC (stereo unspecified)	25µM	–	1.8µM	–	16µM	?
CSc1nc(C)cc(OCC(=O)N/N=C/c2ccccc2O)n1	–	-69	–	-68	–	–
COc1ccc(OC)c(C2C(C#N)=C(N)Oc3cc(C)[nH]c(=O)c32)c1 (stereo unspecified)	–	–	–[2.33 µM]	–	?	–
NS(=O)(=O)c1ccc(NC(=O)CSc2nnc3n2CCCCC3)cc1	·	·	·	–	–	–
Oc1ccc(CN2CCc3ccccc3C2)c2cccnc12	5.62µM	-95.0	?	-94.0	10µM	–
COc1ccc(C(C#N)=Cc2cccc(OC)c2OC)cc1	·	–	·	–	·	·
N#Cc1ccc(N2C(=O)[C@@H]3C(C(=O)c4cnccn4)=NN[C@@H]3C2=O)cc1	56µM	–	·	–	16µM	–
CCOc1ccc(N2CC(C(=O)N3CCN(C(=O)c4ccco4)CC3)CC2=O)cc1 (stereo unspecified)	–	–	–	–	–	–
CC(NC(=O)Cn1c(=O)oc2cc(S(=O)(=O)N3CCCCCC3)ccc21)c1ccccc1 (stereo unspecified)	–	·	–	·	–	–
Cc1cc2nc(/C=C/c3nc4cc(C)c(C)cc4[nH]3)[nH]c2cc1C	–	·	–	–	–	–
O=C1Nc2ccccc2/C1=C/c1ccccc1Cl	–	–	–	–	–	–
